# Screens from PubChem.
# Only some compounds are listed: those with a hit (about 18% of all), similar ones and a draw of the others.
# TDP1 block = TDP1 (human) enzyme inhibition; Q9NUW8; Potency, µM (top dose mostly 130 µM), inactives show at the top dose activity change, negative = inhibition, actives largely listed as inhibitors; AID 485290; 350,000 compounds, 0.28% hits; recombinant TDP1, AlphaScreen DNA substrate cleavage; note: potency is the fitted concentration of half-maximal effect; % is set by controls: 0 for no effect and ±100 for the full control effect; nearly all actives have a fitted effect of over 40% in size
# Target sequence (Q9NUW8 whole entry, looked up): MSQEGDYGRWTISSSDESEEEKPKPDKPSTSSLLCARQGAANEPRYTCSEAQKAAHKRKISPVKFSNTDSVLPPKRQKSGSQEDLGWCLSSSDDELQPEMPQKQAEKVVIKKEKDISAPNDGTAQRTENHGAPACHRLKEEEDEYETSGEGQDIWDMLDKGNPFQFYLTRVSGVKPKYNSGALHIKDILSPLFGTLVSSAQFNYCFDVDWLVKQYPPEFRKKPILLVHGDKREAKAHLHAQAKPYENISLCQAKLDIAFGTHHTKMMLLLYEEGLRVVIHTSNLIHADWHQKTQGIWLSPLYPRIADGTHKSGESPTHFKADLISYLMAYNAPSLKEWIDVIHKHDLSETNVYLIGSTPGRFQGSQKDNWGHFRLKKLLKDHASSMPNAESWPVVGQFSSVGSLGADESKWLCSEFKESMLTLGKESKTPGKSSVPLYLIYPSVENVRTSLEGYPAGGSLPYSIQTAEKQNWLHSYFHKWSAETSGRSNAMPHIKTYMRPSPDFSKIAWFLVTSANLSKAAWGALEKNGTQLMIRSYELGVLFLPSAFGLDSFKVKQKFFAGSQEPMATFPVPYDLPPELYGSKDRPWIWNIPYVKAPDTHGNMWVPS
#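 Compounds were preincubated with Tdp1 (1 nM final) for 15 min at room temperature before substrate (15 nM final) started a 5 min reaction; beads (10 ug/ml final) were then added for 10 min before AlphaScreen detection.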
# HepG2 tox = HepG2 cytotoxicity, counter-screen for TGF-b inhibitors | HepG2 CAGA-GFP viability, ATP luminescence, 18 h | Potency, µM (series often up to 46.1 µM), for the others: top-dose activity change, negative = cytotoxicity, actives largely listed as cytotoxic | 410,000 compounds, 0.76% hits | AID 588856; note: potency is the fitted concentration of half-maximal effect
#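 CellTiter-Glo luminescence gave cytotoxicity after 18 hours at 37 degrees C. The cells were HepG2 CAGA-GFP in 1% FBS DMEM, stimulated with 500 pg/mL TGF-beta after compound addition. %Activity was normalised to no-cell wells (complete cell-killing) and DMSO (no toxicity), and curves were fitted and classified.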
# TGFb SMAD3 inh = blocks TGF-b signaling. 410,000 compounds, 1.2% hits. HepG2 CAGA-GFP TGF-b/SMAD3 reporter, GFP fluorescence, 18 h; TGF-beta stimulated, 500 pg/mL final. Potency, µM (highest dose often 46.1 µM), for the others: at the top dose activity, negative = inhibition, most hits filed as inhibitors; note: potency is the fitted concentration of half-maximal effect; % is set by controls: 0 for no effect and ±100 for the full control effect; nearly all actives have a fitted effect of over 65% in size
#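 Cell-based qHTS in HEPG2 carrying a CAGA-GFP Smad reporter; compounds added before 500 pg/mL final TGF-beta, 18 h incubation at 37 degrees C, GFP fluorescence quantified per cell by imaging cytometry.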
# IL1B secr inh = inflammasome signaling inhibition, IL-1 beta readout | 360,000 compounds, 4.7% hits | activity change, % at 57.5 µM | AID 743279 | THP-1 LPS/ATP IL-1B secretion, AlphaLISA, 16 h; stronger effect = lower value; in the data active = activity change below about -50%; inconclusive = mostly about -30% to -49%; note: % is set by controls: 0 for no effect and ±100 for the full control effect
#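 Secreted IL-1B measured by AlphaLISA bead assay after 16 h compound exposure of THP-1 cells; compounds (final up to 57.5 uM) added 1 h before LPS (250 ng/mL) and ATP (1.25 mM) stimulation; lower signal means less secretion.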
# DT40 TDP1 CPT = DT40-hTDP1 cell growth loss with CPT; chicken DT40 Tdp1-/-;hTDP1 cells + 20 nM CPT, ATP luminescence, 48 h; Potency, µM (series often up to 46.2 µM), for the others: at the highest dose activity change, negative = growth inhibition, most hits filed as inhibitors; 420,000 compounds, 12% hits; AID 686979; note: potency is the fitted concentration of half-maximal effect; % is set by controls: 0 for no effect and ±100 for the full control effect; nearly all actives have a fitted effect of over 55% in size
#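 Cell growth measured by CellTiter-Glo luminescence after a minimum 48 h, 37 C compound exposure with 20 nM CPT in Tdp1-knockout DT40 cells stably expressing hTDP1, seeded 400/well; qHTS titration format.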
# TDP1 cell noCPT = qHTS for Inhibitors of human tyrosyl-DNA phosphodiesterase 1 (TDP1): qHTS in cells in absence of CPT; DT40 Tdp1-/- hTDP1 cells, no CPT, ATP luminescence, 48 h; Potency, µM (titrated, usually from 46.2 µM), without a hit: top-dose activity change, negative = growth inhibition, actives largely listed as inhibitors; 420,000 compounds, 15% hits; AID 686978, 2013; note: potency is the fitted concentration of half-maximal effect; % is set by controls: 0 for no effect and ±100 for the full control effect; nearly all actives have a fitted effect of over 55% in size
#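 Seeded 400 DT40-hTDP1 cells/well (vehicle DMSO, no 20 nM CPT); pinned compounds; ≥48 hr at 37 °C; CellTiter-Glo luminescence as viability measure.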
# An asterisk follows results filed as active; ? = inconclusive; nt = no result shown; [ ] = another dose, or the depositor's remark. Unless noted, calls come from the whole dose curve; as a rule, active = well fitted curve in the direction sought with a large enough effect; inconclusive = small, poorly fitted or top-dose-only effect, or another doubt; inactive = no such curve, though single readings can be large; an effect the other way counts as inactive or inconclusive.
SMILES,TDP1 block,HepG2 tox,TGFb SMAD3 inh,IL1B secr inh,DT40 TDP1 CPT,TDP1 cell noCPT
O=C(NN1C(=O)NC2(CCCCC2)C1=O)c1ccc(-c2ccccc2Cl)o1,1%[56.1 µM],-7%,-16%,?,?,-29%
Nc1cc(Cl)ccc1C(=O)OCC(=O)NCc1cccs1,-7%,-12%,-2%,-85*,?,?
Cc1ccc(-c2[nH]ncc2CNCc2ccccc2)cc1,1%,9%,1%,nt,11µM*,18µM*
Cc1cccc(NC(=O)c2nc[nH]c2C(=O)NCCCCCCNC(=O)c2[nH]cnc2C(=O)Nc2cccc(C)c2)c1,0%,4%,8%,1,12µM*,23µM*
Cc1ccc(C(=O)CNc2ccc(Cl)cc2)cc1,4%,-11%,-7%,?,?,-8%
CCCc1cc(=O)[nH]c(SCC(=O)NC(=O)NC2CCCC2)n1,0%,-3%,?,54,?,?
c1ccc2c(c1)ccn1c(Cc3ccsc3)c(C3CCCCC3)nc21,nt,nt,nt,11,18µM*,15µM*
CC1(C(=O)NS(=O)(=O)c2ccccc2)CCN1C(=O)CC1CC1 (centres undefined),nt,-2%,16%,0,-3%,-2%
O=C(COc1ccc([N+](=O)[O-])cc1)Nc1ccc(N2CCN(C(=O)c3ccco3)CC2)cc1,3%,-6%,0%,-10,9.2µM*,5.8µM*
CCc1ccccc1NC(=O)NCc1ccc2c(c1)CCN2C(=O)c1ccccc1,0%,1%,?,nt,?,23µM*
COc1ccc(S(=O)(=O)NCc2cccnc2)cc1Br,1%,7.1µM*,-20%,0,4.6µM*,5.8µM*
CS(=O)(=O)N(CC(=O)Nc1ccc(F)c(F)c1)c1cccc([N+](=O)[O-])c1,2%,8%,-2%,?,1%,14%
CCc1cccc(NC(=O)CSC2=NS(=O)(=O)c3ccccc32)c1,5%,-11%,-13%,?,2.6µM*,4.1µM*
Cc1cccc(CNC(=O)c2ccc(NC(=O)N3CCSc4ccccc43)cc2)c1,-3%,-14%,-13%,nt,16µM*,9.2µM*
C(=N\Nc1nc(-c2ccccc2)cs1)/c1cccnc1,5%,-17%,8%,-21,13µM*,?
Cc1cccc(NCc2ccc(N(C)C)cc2)n1,13%,-10%,6%,-15,?,-28%
O=C(Nc1ccc(Cl)cc1)N[C@H]1CC[C@H](CCn2cc(-c3ccccc3F)nn2)O[C@@H]1CO,nt,nt,nt,-2,8.2µM*,9.2µM*
COc1ccc(N(CC(=O)Nc2ccc(OC)cc2OC)S(=O)(=O)c2ccccc2)cc1,-2%,-27%,-15%,14,23µM*,18µM*
COc1ccc2occ(C(=O)c3ccccc3)c2c1,-5%,-19%,-17%,-9,-12%,-12%
CCC(=O)NC(=S)Nc1ccc(NC(=O)c2ccc(Br)o2)cc1,2%,-2%,-5%,-54*,-10%,?
Nc1nc(NCCc2ccccc2)nc(NCc2ccccc2)c1[N+](=O)[O-],nt,-26%,-13%,-12,?,?
CCOc1ccc(C(=O)NCc2ccc3c(c2)CCN3C(=O)c2ccc(Cl)cc2)cc1,3%,7%,35%,nt,-8%,2%
N#Cc1ccc(C(=O)NCCCSc2ccccc2)cc1,nt,-16%,-8%,14,?,21µM*
